FMDV antiviral: foot and mouth disease virus antiviral activity. hit rate 1.2% among 410,000. FMDV antiviral cell-based qHTS. Potency, µM (doses to about 57.9 µM), without a hit: at the highest dose activity change, negative = inhibition, actives largely listed as inhibitors; calls by dose curve; tested in HEK293T cells; further: read-out not given here; potency means the concentration at half of the fitted maximal effect; nearly all actives have a fitted effect of over 45% in size
HCV inh: inhibitors of hepatitis C virus infection; Potency, µM (doses to about 41.8 µM), for inactives: top-dose activity change, negative = inhibition, most hits filed as inhibitors; Huh7.5.1 HCVcc-Cre infection, luciferase reporter, 44 h; AID 651820; hit rate 3.4% among 340,000; further: potency means the concentration at half of the fitted maximal effect
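Whole-lifecycle infectious HCVcc-Cre system; cells 1,000/well, compound then virus (~0.5 moi) added 4 h after plating, 44 h culture. Luciferase read 15 sec following 15 min substrate incubation, room temp.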
Sm TGR block: inhibitors of Schistosoma mansoni thioredoxin glutathione reductase. Q962Y6. purified TGR, DTNB reduction, TNB absorbance 405 nm. Potency, µM (highest dose often 114 µM), for the others: at the highest dose activity change, negative = inhibition, most hits filed as inhibitors. hit rate 3% among 360,000. AID 485364; further: potency means the concentration at half of the fitted maximal effect; nearly all actives have a fitted effect of over 60% in size
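Kinetic colorimetric format: TGR-catalysed, NADPH-driven DTNB reduction monitored via TNB absorbance. Enzyme dispensed at 20 nM; compound exposure 15 min at room temperature before reaction start.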
Vaccinia mCherry: vaccinia inhibition (mCherry reporter); AID 720579; Vaccinia virus mCherry reporter infection, fluorescence; hit rate 0.63% among 310,000; Potency, µM (titrated, usually from 36.5 µM), for the others: at the highest dose activity change, negative = inhibition, hits mostly inhibitors; calls by dose curve; tested in A549 cells; further: potency means the concentration at half of the fitted maximal effect; nearly all actives have a fitted effect of over 35% in size
HCMV inh: blocks human cytomegalovirus replication; AID 1259415; HFF cells, HCMV-luciferase reporter, 72 h; stronger effect = lower value; activity change, negative = inhibition, % at 57.5 µM; hit rate 4.5% among 410,000; in the data active means activity change below about -60%; inconclusive means no clear call, values can overlap the other calls; inactive means above about -39%
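Inhibition of viral replication was scored as loss of reporter luminescence in HFFs infected with HCMV-luciferase (MOI 1 PFU/cell) for 72 h; compounds tested at 2 doses, normalized to buffer and Salinomycin controls.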
Vaccinia Venus: inhibitors of vaccinia virus (Venus reporter); Potency, µM (doses to about 36.5 µM), for the others: at the highest dose activity change, negative = inhibition, hits mostly inhibitors; Vaccinia virus Venus reporter expression, fluorescence; hit rate 0.46% among 330,000; calls by dose curve; tested in A549 cells; further: potency means the concentration at half of the fitted maximal effect; nearly all actives have a fitted effect of over 30% in size
Starred values were filed as active, the others as inactive; i = inactive; ? = inconclusive; . = no result shown; [ ] = remark or other dose. In the library only some 9.3% were active in any assay of this set; here they are far more common. Unless noted, the call rests on the fitted dose curve; in most records, active means well fitted curve in the direction sought with a large enough effect; inconclusive means small, poorly fitted or top-dose-only effect, or another doubt; inactive means no such curve, though single readings can be large; an effect the other way counts as inactive or inconclusive. On the % scale 0 is the no-effect control and ±100 the full control effect.

SMILES | FMDV antiviral | HCV inh | Sm TGR block | Vaccinia mCherry | HCMV inh | Vaccinia Venus
COc1ccc(NCC(=O)Nc2cccc(S(=O)(=O)N3CCCC3)c2)cc1Cl | -11.5% | 10µM* | . | . | 43.9 | .
CSc1ccc(/C=C(\NC(=O)c2ccccc2)C(=O)NN)cc1 | 5.0% | 13.2% | 13.8% | -4.7% | 2.1 | -16.4%
c1ccc(-c2cc3c(N4CCCC4)ncnc3s2)cc1 | ? | 10µM* | 13.1% | -11.4% | 73.9 | -20.4%
O=C1C(Cl)=C(NCc2cccnc2)C(=O)c2ccccc21 | ? | 12.6µM* | 44.7µM* | ? | -28.0 | 28.2µM*
Cc1cccc(NC(=O)Cc2nc(-c3c[nH]c(C(=O)N4CCCC4)c3)cs2)c1 | 35.5µM* | ? | -7.2% | -29.2% | 6.6 | -19.5%
COc1ccccc1/C=C/C=N/NC(=O)c1cc(-c2ccco2)[nH]n1 | 2.5% | ? | 7.08µM* | i[7.34 µM] | -31.1 | 7.0%[7.34 µM]
Cc1cccc(NC(=O)COc2coc(CN3CCN(c4ccccc4)CC3)cc2=O)c1C | ? | ? | 0.0% | i | -61.0* | -11.0%
CC(Cc1ccccc1)NCc1ccccc1O (stereo not given) | -9.1% | 5.8% | -16.0% | -22.8% | -67.4* | -12.2%
Cc1nc(S(=O)(=O)c2ccc(Cl)cc2)c(N(C)C)o1 | 9.8% | 9.1% | 10µM* | . | 0.0 | .
Cc1ccc(CCNC(=O)CS(=O)Cc2nc(-c3cccs3)oc2C)cc1 (stereo not given) | -20.5% | 1.1% | 8.91µM* | . | -32.9 | .
COc1ccc(/C=C(/C(=O)c2cccs2)N2C=CC=CC2=C(C#N)C#N)cc1 | -17.9% | ? | 0.282µM* | . | -60.1* | .
CCn1cc(C(=O)O)c(=O)c2cc(F)c(N/N=C/c3ccccc3[N+](=O)[O-])cc21 | 20µM* | 2.9% | -22.5% | -22.3% | -71.2* | -14.7%
CC(C)CN(C(=O)CSc1nnc2ccccn12)C1CCS(=O)(=O)C1 (stereo not given) | -12.4% | 1.3% | -0.1% | . | -9.3 | .
CC(C)COC(=O)Cn1cnc2ccc(Br)cc2c1=O | 35.4% | -27.2% | -26.2% | i | ? | -21.6%
CC1(C)CC(=O)C=C(NCCN2CCN(C(=S)Nc3ccc(F)cc3)CC2)C1 | -5.6% | 15.3% | -6.0% | i[7.34 µM] | -16.4 | -9.7%[7.34 µM]
O=C1NC(=O)N(Cc2ccc(F)cc2)C(=O)/C1=C\c1ccoc1 | -28.4% | 4.4% | ? | i[7.34 µM] | ? | 8.9%[7.34 µM]
O=C(/C=C/c1ccco1)N(Cc1cccc(Cl)c1)C1CCS(=O)(=O)C1 (stereo not given) | -12.9% | 7.1% | 2.82µM* | -14.4%[7.34 µM] | 23.1 | -11.4%[7.34 µM]
O=C(CSc1nnnn1C1CCCC1)NCc1ccc2c(c1)OCO2 | 12.4% | 10.7% | -16.4% | -0.5% | 7.5 | -15.2%
CNC(=S)Nc1ccc([N+](=O)[O-])c(C)c1 | 26.1% | -11.5% | 39.8µM* | . | ? | .
CC1=C(C#N)C(=O)NC(=O)/C1=C/c1ccc(-c2ccc(S(N)(=O)=O)cc2)o1 | -9.0% | 10.9% | 8.91µM* | -10.1% | -31.1 | 11.7%
COc1cc(NC(=O)c2c(Cl)cnn2C)c(OC)cc1Cl | -4.2% | ? | -13.9% | i | -60.5* | 2.8%
Cc1csc(=O)n1CC(=O)OCc1nnc(-c2ccccc2)o1 | 4.5% | -7.3% | -21.5% | i | -13.6 | -6.9%
Cc1ccc(C)c(NC(=O)c2cccc(Oc3ccc([N+](=O)[O-])cc3Cl)c2)c1 | -18.5% | ? | -5.3% | ? | ? | ?
CCCCCCC(=O)Cc1cc(OC)c(OC)cc1C=C(C(=O)OCC)C(=O)OCC | . | -5.3%[8.37 µM] | 39.8µM* | . | . | .
C=C(C(=O)c1ccccc1)C(CC(=O)c1ccccc1)c1ccccc1 (stereo not given) | 17.8µM* | 12.6µM* | -8.4% | 12.6µM* | -101.4* | ?
SMILES | FMDV antiviral | HCV inh | Sm TGR block | Vaccinia mCherry | HCMV inh | Vaccinia Venus
COc1ccc(Br)cc1Cn1nnc(C(=O)Nc2ccc3c(c2)OCCO3)c1N | -15.4% | ? | 1.2% | . | -9.1 | .
Cc1ccc(S(=O)(=O)N2CCN(CC(=O)Nc3ccc([N+](=O)[O-])cc3)CC2)cc1C | -26.2% | -15.7% | -11.0% | -18.9% | ? | -27.4%
CCCCCCn1c(SCCCC)nc2c1c(=O)[nH]c(=O)n2C | 0.0% | 10.3% | -13.4% | . | 85.0 | -7.0%
Cc1nn(Cc2cccc(C(=O)Nn3cc([N+](=O)[O-])cn3)c2)c(C)c1[N+](=O)[O-] | 4.9% | ? | 1.7% | -1.7% | -21.7 | 3.0%
CC(C)N(C1=CC(=O)OC12CCCCC2)C(C)C | 4.3% | 14.6% | 11.2% | i[7.34 µM] | -15.8 | 4.2%[7.34 µM]
C=CCn1c(=O)c(C=Nc2cccnc2Cl)c(O)n(CCCC)c1=O | -0.7% | 7.9% | 5.5% | -9.4% | 67.3 | -18.1%
COCCCNC(=O)c1ccc(Cn2c(=O)c3ccccc3n(Cc3cc(C)ccc3C)c2=O)cc1 | -29.2% | ? | -8.6% | . | 18.7 | .
O=C1CC(c2ccccc2Cl)Cc2c1cnn2-c1nc2ccccc2s1 (stereo not given) | . | -2.3% | -2.2% | . | -10.8 | .
COc1ccc(C2CC(=O)N(Cc3ccc(F)cc3)c3ccccc3S2)cc1OC (stereo not given) | 39.8µM* | . | 3.4% | -22.7% | 17.7 | -17.1%
CCCc1nc2cc3c(cc2[nH]1)n(C)c(=O)n3C | 25.2% | ? | 22.4µM* | -11.1% | 22.4 | -4.6%
O=C(Cc1cccs1)NCc1ccc(F)cc1 | 28.9% | 19.3% | 0.1% | -8.4% | 14.2 | -1.8%
Cc1ccc(CNC(=O)C(NS(=O)(=O)c2ccc3nc(C)sc3c2)C(C)C)cc1 (stereo not given) | 5.2% | -11.7% | 5.4% | 11.3% | 36.4 | -9.5%
COCCn1c(SCc2nc3scc(-c4ccc(Cl)cc4)c3c(=O)[nH]2)nnc1-c1cccc(C)c1 | 39.8µM* | ? | -7.9% | ? | ? | ?
CCN(C[C@H]1N[C@@](CC)(C(=O)OC)[C@H]2C(=O)N(C)C(=O)[C@@H]12)C(=O)Nc1ccc(Cl)cc1 | 2.6% | 17.2% | . | -12.4% | -18.1 | -5.2%
O=C(CCn1cnc2onc(-c3ccc(F)cc3)c2c1=O)Nc1cccc(C(F)(F)F)c1 | -18.8% | . | 0.0% | -16.5% | -85.8* | -13.3%
O=C(Nc1ccccc1N1CCN(C(=O)c2ccccc2)CC1)c1cc(Br)ccc1Cl | -16.2% | ? | -14.5% | . | 10.0 | .
COC(=O)c1ccc(C2C(C(=O)c3cc4ccccc4o3)=C(O)C(=O)N2CCCN(C)C)cc1 (stereo not given) | -13.7% | 5.9% | 11.2µM* | . | 6.6 | -4.1%
COc1ccc(S(=O)(=O)NCc2ccco2)cc1-c1nnc2c3ccccc3c(C)nn12 | 41.7% | -1.8% | 56.2µM* | ? | -5.6 | -22.2%
CCOC(=O)c1ccccc1NC(=O)c1ccc2nccnc2c1 | -29.3% | ? | -10.3% | . | -18.0 | .
CC(=O)CC1c2ccccc2C=C(c2ccsc2)N1c1ccc(-c2cccs2)cc1 (stereo not given) | -12.2% | . | . | 9.7% | -77.8* | 10.7%
CC(C)(C)OC(=O)NCc1ccc(CNC(=O)c2nc[nH]c2C(=O)N2CCN(C(=O)OC(C)(C)C)CC2)cc1 | 20µM* | ? | -19.8% | i | -28.1 | -22.5%
CCn1nc(C)c(NC(=O)CCCSc2nc(-c3ccco3)cc(C(F)(F)F)n2)c1C | ? | 2µM* | 50.1µM* | -20.3%[1.46 µM] | -32.7 | ?
N#C/C(=C\c1cccn1-c1ccccc1)C(=O)NC1CCCCC1 | -27.4% | ? | -12.4% | -6.2% | 60.7 | 4.0%
COc1ccc(C2=C(C)C(=NCCCN3CCN(c4cc(Cl)ccc4C)CC3)NS2(=O)=O)cc1 | ? | . | 0.7% | ? | -26.2 | ?
CCO[C@H]1OC(C(=O)N2CCOCC2)=C[C@@H](c2coc3ccccc3c2=O)[C@@H]1CCCO | -19.2% | 35.5µM* | -2.2% | i | -23.0 | 1.6%
O=C1/C(=C\c2cc([N+](=O)[O-])ccc2O)SC(=S)N1Cc1ccc(Cl)cc1 | ? | ? | -7.0% | . | -76.8* | .
